Assay [1] can be described thus: A549 cell viability effects, profiling panel, calcein-AM fluorescence, 48 h, basal (AID 1162). The conditions noted are these: higher = more signal.
Assay [2] in a line: adipocyte viability effects, profiling panel, cell-based, 3T3-L1 adipocytes, calcein-AM fluorescence, 48 h, basal (AID 1163). As to conditions: 3T3-L1 adipocytes viability, higher = more signal.
A short description of assay [3]: HepG2 cell viability effects, profiling panel, calcein-AM fluorescence, 48 h, basal (AID 1164). The conditions noted are these: higher = more signal.
A short description of assay [4]: MM1S cell viability effects, profiling panel, calcein-AM fluorescence, 48 h, basal (AID 1165).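 Note: viability of MM1S multiple myeloma cells under basal unstimulated conditions.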 As to conditions: higher = more signal.
Assay [5] in a line: basal RPMI8226 viability, no added stimulus, profiling panel, cell-based, calcein-AM fluorescence, 48 h, PK04 Diversity Set (AID 1166).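 Note: cells grown under basal conditions without added stimulus.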 The conditions noted are these: RPMI8226 myeloma viability, higher = more signal.
Assay [6] can be described thus: basal HepG2 mitochondrial membrane potential changes, profiling panel, cell-based, JC-1 fluorescence, 24 h, 100 nL compound (AID 1167). As to conditions: higher = more signal.
Assay [7] in a line: basal 3T3-L1 adipocyte mitochondrial potential changes, profiling panel, cell-based, JC-1 fluorescence, 3T3-L1 adipocytes, 24 h, 100 nL compound (AID 1168). The conditions noted are these: JC-1 mitochondrial fluorescence, higher = more signal, called active from +8 up or from −8 down.
Assay [8] in a line: basal RPMI8226 mitochondrial membrane potential changes, profiling panel, cell-based, JC-1 fluorescence, 24 h, 100 nL compound (AID 1169). As to conditions: RPMI8226 myeloma, JC-1 mitochondrial potential fluorescence, higher = more signal.
Assay [9] is described as follows: basal MM1S mitochondrial membrane potential changes, profiling panel, cell-based, JC-1 fluorescence, 24 h, 100 nL compound (AID 1170). As to conditions: higher = more signal.
A short description of assay [10]: A549 lung cancer cell viability effects, profiling panel, resazurin fluorescence, 24 h, PK04 Diversity Set (AID 1171). The conditions noted are these: higher = more signal, called active from +8 up or from −8 down. On the technique in general: Alamar Blue is a resazurin reagent that responds to reducing activity.

Here are results for 16 compounds from PubChem BioAssay.

Structures are written as SMILES. The source made the active and inactive calls.
Note: test concentration not given here.

`C=C[C@H](C)[C@@H](OC(=O)Nc1ccc(SC)cc1)c1ccc(O)c2ccccc12`: the z-score was -0.89 in assay [1]; 0.0148 in assay [2]; -1.87 in [3]; -2.68 in [4]; -4.27 in assay [5]; -3.23 in assay [6]. Besides, the z-score in assay [7] was -0.475 (inactive); in [8], -0.934; in [9], -1.59; in assay [10], -0.774 (inactive).

On to `COC(=O)[C@H](Cc1ccccc1)N[C@H](/C=C/C1CC1)[C@@H](O)Cc1ccccc1`, for which the z-score was -0.531 in assay [1]; -0.451 in [2]; 0.021 in assay [3]; 0.18 in assay [4]; 0.732 in [5]; 1.46 in assay [6]. The z-score in [7] is 0.792 (inactive); in [8], -0.52; in assay [9], -1.88; in [10] it was 1.2 (inactive).

With `O=C(NCCN1CCOCC1)[C@@H]1c2ccccc2C(=O)N(Cc2cc(C(F)(F)F)cc(C(F)(F)F)c2)[C@H]1c1ccc(CO)cc1`, the z-score in [1] was 1.79; in assay [2], -0.587; in assay [3] it was 1.82; in [4], 0.266; in assay [5] it was -0.0119; in assay [6], 2.85. Besides, the z-score in [7] is 0.252 (inactive); in assay [8] it was -0.021; in [9], -0.227; in assay [10], 0.0288 (inactive).

As to `COC(=O)C(CC#Cc1ccc2c(c1)[C@]1(C(=O)N2)[C@H](c2ccccc2OCCO)N2[C@H](c3ccccc3)[C@H](c3ccccc3)OC(=O)[C@H]2[C@@H]1C(N)=O)C(=O)OC`, the z-score in [1] is -0.387; in [2] it was 0.395; in assay [3] it was -4.39; in [4], -3.38; in [5] it was -4.56; in assay [6], -2.46. Moreover, the z-score is 3.28 (inactive) in assay [7], -1.18 in assay [8], -2.09 in assay [9] and -1.01 (inactive) in assay [10].

As for `COCCCNC(=O)[C@@H]1c2ccccc2C(=O)N(Cc2ccccc2OC)[C@H]1c1ccc(CO)cc1`, the z-score in [1] was -0.0798; in [2], 1.02; in [3], -0.429; in assay [4], 0.528; in assay [5], -0.447; in assay [6] it was 1.59. The z-score was -0.588 (inactive) in assay [7], -0.171 in [8], -0.391 in assay [9] and 1.71 (inactive) in assay [10].

`[N-]=[N+]=NCc1ccccc1[C@@H]1OC(c2ccc(OCCCO)cc2)=N[C@]1(CCS(=O)(=O)c1ccccc1)C(=O)N1CCCCC1`: the z-score is 1.26 in [1]; -0.418 in assay [2]; 1.43 in assay [3]; -0.504 in assay [4]; -0.0169 in assay [5]; -0.132 in assay [6]. Further, the z-score in assay [7] was -0.159 (inactive); in [8] it was -0.653; in assay [9], -1.87; in assay [10] it was -0.182 (inactive).

`NC(=O)N1C(=O)C2C(C1=O)C1C=C(CCCO)C2C(C2CC2)N1Cc1cc2c(cc1Br)OCO2` (stereo not given): the z-score in assay [1] was -0.318; in assay [2], 0.505; in assay [3], -0.0479; in assay [4], -2.42; in assay [5], -0.885; in assay [6], -0.258. Besides, the z-score was -0.274 (inactive) in assay [7], 0.21 in [8], -0.237 in assay [9] and -0.604 (inactive) in assay [10].

`CCOC(=O)C1=CC[C@H]2C(=O)N(c3ccccc3)C(=O)[C@@H]12`: the z-score is -0.538 in assay [1]; -0.405 in [2]; 0.229 in assay [3]; -0.472 in [4]; 0.217 in assay [5]; -1.8 in assay [6]. Also, the z-score in [7] was -1.28 (inactive); in assay [8], -0.00668; in assay [9] it was 0.371; in assay [10] it was 0.396 (inactive).

Consider `CCCCCN1CC=CC23O[C@@H]4C=CCOC(=O)[C@@H]4[C@H]2C(=O)N(C(C)CO)[C@@H]3C1=O` (stereo not given in full), for which the z-score is -0.33 in assay [1]; -0.093 in [2]; -0.177 in [3]; -0.425 in [4]; -0.0937 in assay [5]; -0.714 in assay [6]. The z-score in assay [7] is 0.282 (inactive); in assay [8], -0.704; in [9] it was -0.212; in assay [10], 0.0264 (inactive).

For `O=C1NC(=O)C2C1C=CC(C(O)c1ccc(I)cc1)N2Nc1ccccn1` (stereo not given), the z-score in assay [1] was -0.0915; in assay [2], -0.891; in assay [3], -0.145; in [4] it was -0.619; in assay [5], -0.566; in [6] it was -1.35. Moreover, the z-score is -0.47 (inactive) in assay [7], 0.537 in assay [8], -0.0562 in assay [9] and -0.107 (inactive) in [10].

Take `COc1ccc(CCNC(=O)[C@@]2(C)c3ccccc3C(=O)N(c3ccc(C)cn3)[C@H]2c2ccc(CO)cc2)cc1`: the z-score is -0.0466 in assay [1]; -0.2 in [2]; -0.352 in [3]; -0.64 in [4]; -0.081 in assay [5]; -0.429 in assay [6]. Further, the z-score in assay [7] was 1.22 (inactive); in [8] it was 0.143; in assay [9], -0.00393; in [10], 0.236 (inactive).

`CCCC=C(CCC)[C@@H](NC(=O)OCC(C)C)c1ccccc1`: the z-score is -0.628 in assay [1]; 0.722 in [2]; -0.927 in assay [3]; -0.0228 in assay [4]; -1.71 in [5]; 0.485 in assay [6]. Further, the z-score is -0.594 (inactive) in assay [7], 0.0132 in assay [8], -0.558 in assay [9] and 0.292 (inactive) in assay [10].

Turning to `NCCCCCCNC(=O)[C@H]1C[C@H]2C(=O)N[C@@H](Cc3ccccc3)C(=O)N2[C@H]1c1cccc(OCCO)c1`, the z-score in assay [1] was 0.516; in assay [2], 0.454; in [3], -0.378; in [4], 0.456; in assay [5], 0.112; in assay [6], -0.215. Moreover, the z-score in assay [7] is 0.896 (inactive); in assay [8] it was -0.802; in [9], -0.531; in [10] it was 1.21 (inactive).

Turning to `C=CC1c2cc(O)c(OC)cc2CCN1Cc1cccc(OC(F)(F)F)c1` (stereo not given), the z-score in [1] was -1.97; in assay [2], 0.566; in assay [3], -3.19; in assay [4] it was -3.18; in assay [5], -2.2; in assay [6] it was -2.6. Besides, the z-score was -0.604 (inactive) in [7], -0.752 in [8], -1.85 in assay [9] and -0.821 (inactive) in assay [10].

Take `CC(=O)NCCCC[C@@H]1NC(=O)[C@H]2C[C@@H](C(=O)NCCCCCNC(=O)CS)[C@@H](c3ccc(O)cc3)N2C1=O`: the z-score was 0.489 in [1]; 0.102 in [2]; 0.0041 in assay [3]; -1.41 in assay [4]; 0.102 in assay [5]; 0.231 in assay [6]. Besides, the z-score in [7] was -0.729 (inactive); in assay [8] it was 0.698; in [9] it was 0.612; in [10], -0.187 (inactive).

Regarding `O=C(O)[C@H]1C[C@H]2C(=O)N3CCC[C@H]3C(=O)N2[C@H]1c1ccc(O)cc1`, the z-score is 0.835 in assay [1]; 0.469 in [2]; 0.0504 in assay [3]; -0.8 in assay [4]; 0.0046 in assay [5]; 1.38 in assay [6]. The z-score in assay [7] was -0.0658 (inactive); in assay [8] it was -0.703; in assay [9] it was -0.22; in [10], 0.799 (inactive).
